# Results published in ChEMBL document CHEMBL4513216, “Probing the Open Global Health Chemical Diversity Library for Multistage-Active Starting Points for Next-Generation Antimalarials” (ACS Infect Dis, 2020).
# Out of some 69,000 compounds screened, about 8,600 (12%) showed an effect of 50% or more. Shown is part of a subset that was picked to be rich in strong results.
# System: Plasmodium berghei
# Test: Screen against P. berghei liver stage (PbLuc), transformed with Luciferase, at 10uM
# Assay type: functional, HepG2
# Details: tested at 10 uM
row,SMILES,INHIBITION
1,Cc1nnc2n1CCN(Cc1ncc(-c3ccccc3)o1)C2,-25.4%
2,CCN1CCC(CC(=O)N(C)C(C)c2cncs2)CC1 (stereo not drawn),0.825%
3,O[C@H]1CN(Cc2cccc(C(F)(F)F)c2)CC[C@@]12CCCO2,37.6%
4,O=C1CCC2(CCN(Cc3cscn3)CC2)CN1C1CCC(O)CC1 (stereo not drawn),-60.7%
5,CSc1ccc(CCNC(=O)Cc2c(C)n[nH]c2C)cc1,40.3%
6,CC(NCc1cccn1C)c1noc(-c2ccc(Cl)cc2)n1 (stereo not drawn),-1.15%
7,COc1ccc(C(=O)N2CCCS2(=O)=O)cc1OC,5.03%
8,Nc1nc(CCNc2ncnc3c2CCN(C(=O)C2CC2)C3)cs1,-66.7%
9,CN(C)C(=O)CC1CC2(CCN(c3ncccn3)CC2)c2ccccc21 (stereo not drawn),38.5%
10,O[C@H]1Cc2ccccc2[C@H]1n1ccnc1-c1cc2n(n1)CCNC2,67.6%
11,O=C(N[C@@H]1CCC[C@@H](N2CCOCC2)[C@@H]1O)c1cc2ccccc2[nH]1,-3.31%
12,O=C(NCCC1=CCCCC1)NCc1nnc2n1CCC2,40.3%
13,Cc1cc(NC(=O)CO)nn1-c1ccc(Cl)cc1Cl,19.8%
14,COc1cccc(CN(C)CC2=Nc3ccccc3S(=O)(=O)N2)c1,69.7%
15,COCc1nc(C2CC2)nn1-c1cc(Cl)ccc1OC,51.1%
16,Cc1noc2ncc(C(=O)N3CCCC(n4cccn4)C3)cc12 (stereo not drawn),27.8%
17,Cc1n[nH]c(C)c1S(=O)(=O)N(C)Cc1nn(C)c(Cl)c1Cl,23.8%
18,Cn1ncc2c1C(COCC1CC1)CN(Cc1ccsc1)C2 (stereo not drawn),4.57%
19,Cc1cc(NC(=O)C(C)Oc2ccc3c(c2)OCO3)no1 (stereo not drawn),14.6%
20,O=C(NCCn1cc(Cl)cn1)C1CCN(C(=O)C2CC2)CC1,2.55%
21,Cc1cc(C)n(CCC(=O)N2CCCC(c3nc(C(C)C)no3)C2)n1 (stereo not drawn),30.8%
22,Cc1cc(CNC2(c3ccccc3F)CC2)no1,-4.73%
23,c1ccc(OC[C@]23COC[C@H]2CN(c2ncccn2)C3)nc1,31.9%
24,CC(C)c1nccn1C1CCCN(C(=O)CCc2cnn(C)c2)C1 (stereo not drawn),33.3%
25,O=C(c1ccoc1)N1CCc2ncc(Cn3cccn3)n2CC1,-3.33%
26,CC(C)N(Cc1ccccc1)Cc1csc(-c2ncccn2)n1,-50.2%
27,CCCc1noc(CN2CCCC2c2c(C)nn(C)c2OC)n1 (stereo not drawn),42.9%

row,SMILES,INHIBITION
1,Cc1noc(CNC(=O)N2CCN(c3nc(C)c(C)s3)CC2)n1,10.5%
2,CC(=O)c1ccc(N2CCCC(CO)(CCc3ccccc3)C2)nc1 (stereo not drawn),43.7%
3,COCCN(Cc1ccoc1)C(=O)c1c(F)cccc1F,-6.42%
4,Cn1ccnc1CN1CCC2(CC1)COCCN(c1ncccn1)C2,62.3%
5,CNS(=O)(=O)CC(=O)NC(c1cc(C)sc1C)C(C)C (stereo not drawn),16.6%
6,O=C(c1cccnc1)N1C[C@@H](c2ccccc2)[C@@]2(CCNC2=O)C1,-0.554%
7,CCc1nnc2n1CCN(C(=O)c1cc3ccc(C)cc3[nH]1)C2,23.7%
8,CCNC(=O)NC(=O)CN1CCCC1c1nc(C2CCCCC2)co1 (stereo not drawn),10.8%
9,COc1ccc(N2CCOCC3(CCCN(c4cnccn4)C3)C2)cc1 (stereo not drawn),53.9%
10,CC1COCCN1C(=O)NCCCn1ccnc1 (stereo not drawn),24.8%
11,Cc1cc(C)c2c(OCC(=O)NCC(O)C(F)(F)F)nn(C)c2n1 (stereo not drawn),-23.4%
12,CC(C)Nc1ncnc2c1CCN(C(=O)[C@H]1CCCO1)CC2,-12.2%
13,O=C(c1cnco1)N1CCC(Cc2cnc3ccccc3c2)CC1,14.4%
14,Cc1nc(C)n(CC2CCCN2CC(=O)Nc2cccnc2)n1 (stereo not drawn),-6.39%
15,Cc1cc(C(=O)NCCc2cn3nc(C)sc3n2)c(C)o1,-98.6%
16,CCOCc1cccc(NCc2c[nH]nc2-c2cccnc2)c1,49.1%
17,CCC(NC(=O)CCCNC(=O)OC)c1cc(F)ccc1F (stereo not drawn),-13.6%
18,CNS(=O)(=O)c1ccc(C(=O)N2CCCC2c2ccncc2)o1 (stereo not drawn),36.1%
19,Cc1ccc(C(=O)N2CCN3C[C@H](Oc4cccnc4)C[C@H]3C2)cn1,39.3%
20,Cn1c(=O)oc2ccc(NC(=O)N3CCSCC3)cc21,24.7%
21,Cc1ccc(N2CCC(C(O)c3cccs3)CC2)nn1 (stereo not drawn),56.3%
22,CN1CCN(C(=O)c2cc(NC(=O)c3ccccc3)n(C)n2)CC1,46.6%
23,CCNC(=O)c1ccnc(NCC2COc3cc(OC)ccc3C2)c1 (stereo not drawn),51.6%
24,CC(=O)N1C[C@H]2CC[C@@H](C1)N(S(=O)(=O)c1cc(F)ccc1C)C2,-18.1%
25,Cc1ccc(C(=O)N2CCCC3(CCCC(=O)N3C)C2)cc1F (stereo not drawn),15.7%
26,Cc1ccc(C(C)NC(=O)N2CCCN(CC(F)F)CC2)s1 (stereo not drawn),60.9%
